PfHsp40 rescue – rescue of PfHsp40-mediated yeast toxicity; AID 504582; growth rescue, % at 12.5 µM; S. cerevisiae expressing PfHsp40, growth rescue, ATP luminescence; 0.68% of 340,000 active; in the data active = growth rescue above about 28%, passing the limit was not always enough; inconclusive = no clear call, values can overlap the other calls;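 note: yeast W303a lacking pdr1 and pdr3 grown in galactose medium; growth measured after three days at 30 °C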
FadD28 FP inh – blocks FadD28 binding to the bisubstrate probe | 0.22% of 360,000 active | inhibition, % at 12.5 µM | AID 588549 | fluorescence polarization; in the data active = inhibition above about 8.5%, passing the limit was not always enough; inconclusive = no clear call, values can overlap the other calls
Y pestis TopoI – blocks Yersinia pestis topoisomerase I activity; Y. pestis Topo-I cleavage product accumulation, plate reader; activity, % at 10 µM; 0.064% of 360,000 active; in the data active = activity above about 50%, passing the limit was not always enough; inconclusive = no clear call, values can overlap the other calls
Mtb BioA inh – blocks M. tuberculosis BioA enzyme activity | purified M. tuberculosis BioA enzyme, plate reader | inhibition, % at 9.99 µM | 0.096% of 360,000 active | AID 602481; in the data active = inhibition above about 40%; inconclusive = no clear call, values can overlap the other calls
PrP UTR inh – inhibition of PrP 5' UTR reporter expression | inhibition, % (test concentration not listed) | 0.35% of 340,000 active | cell-based PrP 5' UTR mRNA reporter, plate reader; in the data active = inhibition above about 52%; note: 0 = median of the neutral control wells
Numbers without * were called inactive; ? = inconclusive; . = no result shown; ! = not active in a repeat. Rows were chosen to be rich in hits. Some 1.1% of all compounds tested hit in one or more screens of this group.

SMILES	PfHsp40 rescue	FadD28 FP inh	Y pestis TopoI	Mtb BioA inh	PrP UTR inh
CC(C)c1cn(CC[C@H]2CC[C@@H](NC(=O)c3cccc(F)c3)[C@@H](CO)O2)nn1	.	.	.	-0.6	.
CNc1ccc(C=C2C=Cc3ccccc32)cc1	172.4*	2.9	-33.1	.	-62.1
CO[C@@H]1CN(C)C(=O)c2ccc(NC(=O)C3CCCCC3)cc2OC[C@@H](C)N(C(=O)c2ccccc2)C[C@@H]1C	.	.	.	0.8	.
CC[C@H](C)C(=O)O[C@H]1C[C@@H](C)C=C2C=C[C@H](C)[C@H](CC[C@@H]3C[C@@H](O)CC(=O)O3)[C@H]21	69.0*!	0.0	41.1	-0.3	-13.8
CCOc1cc([N+](=O)[O-])cc(/C=N/NC(=O)c2c(-c3ccccc3)noc2C)c1O	260.7*	0.0	-6.4	-0.3	-13.6
O=C(c1ccc(Cl)c(Cl)c1)N1CCC(=O)N(C(COCc2ccc(Cl)cc2)Cc2ccccc2)CC1 (configuration not stated)	29.9*	-1.5	40.6	-1.1	-0.7
Cc1ccc(C(C)(C)C)cc1S(=O)(=O)Nc1ncnc2sccc12	250.9*	1.9	5.4	.	-14.0
CCc1c(O)nc(SCC(=O)Nc2nc3ccccc3s2)n(-c2ccc(C)cc2)c1=O	-0.7	-2.9	-6.6	-3.4	-15.5
CCOC(=O)c1cccc2c1-c1ccccc1/C2=N/O	232.6*	-10.7	0.8	0.7	-14.9
C/C=C/c1ccc2c(c1)O[C@@H](CN(C)C(=O)CC)[C@@H](C)CN([C@H](C)CO)S2(=O)=O	.	.	.	6.5	.
Cc1ccc(S(=O)(=O)Nc2ccc(O)c3ccccc23)c(C)c1	-0.7	54.6*	-7.6	-0.8	-23.5
OCCCNc1nc(-c2ccc(Cl)cc2)nnc1-c1ccc(Br)cc1	28.4*	-6.4	9.8	.	-21.3
Cc1ccc2c(c1)/C(=N/OS(=O)(=O)c1ccccc1)CCS2	-0.9	0.6	0.2	2.0	-20.3
CC(C)NC(=O)N(C)C[C@H]1Oc2cc(Br)ccc2S(=O)(=O)N([C@H](C)CO)C[C@@H]1C	.	.	.	-0.5	.
O=C(O)C1Nc2c(O)cc(Cl)c([N+](=O)[O-])c2C2C=CCC12 (configuration not stated)	-0.5	59.2*	-44.7	.	-24.7
COc1cc(NCc2ccccc2O)c2ncccc2c1	0.7	12.0*	-7.4	-0.7	-21.6
S=c1nc[nH]c2c1sc1nc(-c3ccccc3)c3c(c12)CCCC3	1.6	15.2*	-3.3	.	-8.8
COc1ccc(S(=O)(=O)N(C)C[C@H]2OCc3ccccc3-c3ccccc3C(=O)N([C@@H](C)CO)C[C@H]2C)cc1	.	.	.	1.4	.
COc1ccc(C2/C(=C(/O)c3ccccc3)C(=O)C(=O)N2CCN2CCOCC2)c(OC)c1 (configuration not stated)	-1.2	-5.5	1.8	-1.1	-19.4
CCC(=O)Nc1ccc2c(c1)C(=O)N(C)C[C@H](OC)[C@@H](C)CN(C(=O)c1ccncc1)[C@H](C)CO2	.	.	.	-0.6	.
CC(C)Oc1cc(C(=O)N2CCC(N3CCCCC3)CC2)ccc1Nc1nnc(Cl)c(Nc2ccccc2S(C)(=O)=O)n1	0.0	-6.4	-7.1	1.2	-12.6
O=C(c1ccncc1)N1CC[C@@H]2[C@H](CO)Nc3ccc(-c4ccccc4)cc3[C@@H]21	.	.	.	6.1	.
O=C(O)CSC(C(=O)Nc1ccc(C(F)(F)F)cc1)c1ccccc1 (configuration not stated)	0.0	10.0*	-1.2	-0.2	-7.7
CC(C)NC(=O)N(C)C[C@@H]1Oc2ccc(NS(=O)(=O)c3ccc(Cl)cc3)cc2C(=O)N([C@@H](C)CO)C[C@H]1C	.	.	.	-3.1	.
Cc1cccc(NC(=O)C2CCCN(c3cnccn3)C2)c1 (configuration not stated)	0.6	-4.1	7.3	0.7	-18.1
SMILES	PfHsp40 rescue	FadD28 FP inh	Y pestis TopoI	Mtb BioA inh	PrP UTR inh
Cc1cccc(NC(=O)CN2C(=O)S/C(=C\c3cc(C)n(C)c3C)C2=O)c1	-0.4	33.6*	-4.3	7.6	-12.9
Cc1cc(NS(=O)(=O)c2ccc(Nc3nc(-c4sc(N)nc4C)cs3)cc2)no1	2.2	55.1*	-20.8	5.8	4.8
Cc1ccc(S(=O)(=O)N(C)C[C@H]2Oc3ncc(-c4ccncc4)cc3C(=O)N([C@H](C)CO)C[C@@H]2C)cc1	.	.	.	0.4	.
CO[C@@H]1CN(C)C(=O)c2ccc(NC(=O)Nc3c(C)noc3C)cc2OC[C@@H](C)N(CC2CC2)C[C@@H]1C	.	.	.	-0.5	.
Cc1ccsc1S(=O)(=O)N1CCCC(CCC(=O)NCc2ccccc2F)C1 (configuration not stated)	0.2	0.7	25.0	.	-35.4
COc1ccc(CNC(=O)C2CCN(S(=O)(=O)c3c(C)n[nH]c3C)CC2)cc1	-1.2	-1.8	-4.7	1.1	-18.4
